# From ChEMBL document CHEMBL4513216, “Probing the Open Global Health Chemical Diversity Library for Multistage-Active Starting Points for Next-Generation Antimalarials” (ACS Infect Dis, 2020)
# About 2,700 (4%) of roughly 68,000 compounds showed an effect of 50% or more. Many of the other results were omitted from the sample, so strong results are more common in it than they were.
# Test system: Plasmodium berghei
# Assay: Screen against P. berghei liver stage (PbLuc), transformed with Luciferase, at 2uM
# Format: functional, HepG2
# Conditions: tested at 2 uM
row,Compound,INHIBITION
1,CC(C)NC(=O)c1ccc(NC(=O)NC(C)c2ccccn2)cc1 (centres undefined),2.26%
2,CCN1CC2(CC1=O)CN(C(C)=O)CCN(S(=O)(=O)CC)C2 (centres undefined),-161.57%
3,Cc1cnn(CCNCc2c(C)nn(C)c2Cl)c1,56.15%
4,Cc1nc(CO[C@@H]2CN(Cc3cccs3)[C@@H]3COC[C@@H]32)cs1,26.01%
5,COc1ccc(CCN2CCOC(Cn3nc(C)nc3C)C2)cc1 (centres undefined),34.97%
6,N#CC1(C(=O)N2CCN(Cc3cscn3)CC2)CCCC1,34.83%
7,c1ccc(CN2CCOCC3(CCN(C4CCOCC4)C3)C2)cc1 (centres undefined),-28.17%
8,O=C(c1cccn1Cc1cccs1)N1CCN(C2CC2)CC1,-14.3%
9,CCc1nccn1CC(=O)N1C[C@@H]2CC[C@H]1CN(c1ncccn1)C2,-54.76%
10,CC(=O)N1CCC2(CCCN(S(=O)(=O)c3ccc(F)cc3)C2)C1 (centres undefined),-8.04%
11,O=C([C@@H]1C[C@@H]2CCN(CCc3ccccc3)C[C@H]2O1)N1CCCC1,14.94%
12,Cc1cnc(CN(C)C(=O)C23CNCC2CNC3)[nH]1 (centres undefined),-16.03%
13,O=C(NCC1CCCO1)N1CCN(Cc2ccc3c(c2)CCO3)CC1 (centres undefined),78.42%
14,CS(=O)(=O)CCC(=O)Nc1cc(Cl)c(Cl)cn1,38.49%
15,CC(C)(C)CC(NC(=O)N1CCC(C(N)=O)CC1)C(F)(F)F (centres undefined),4.34%
16,Cc1nccc(C2CCCCN2Cc2cccc(F)c2)n1 (centres undefined),94.5%
17,CN(Cc1ccc(Cl)s1)C(=O)Cn1nc(-c2ccc(F)cc2)oc1=O,14.82%
18,CN(Cc1cccc(OCCO)c1)Cc1cccc2ncccc12,37.5%
19,CN(CC1CCCCO1)S(=O)(=O)c1cccc(C(=O)N2CCOCC2)c1 (centres undefined),-40.47%
20,Cc1nc(C2CCCN(C(=O)c3cnn(C4CCCCC4)c3)C2)no1 (centres undefined),-31.72%
21,Nc1nccc(C2CCCCN2Cc2cccc(F)c2)n1 (centres undefined),25.72%
22,CC(=O)c1c(F)cccc1NCC(O)C(C)(C)C (centres undefined),53.44%

row,Compound,INHIBITION
1,COc1ccccc1OCCN1CCCC(c2cc(C(N)=O)[nH]n2)C1 (centres undefined),31.51%
2,CN(CC(C)(CO)CO)C(=O)Nc1cc(Cl)cc(Cl)c1,-1.72%
3,CC1CCN(C(=O)C(C)n2cc(Br)cn2)CC1 (centres undefined),20.8%
4,CC(=O)N1CCOC(c2cc(N3CC(O)C3)nc(C)n2)C1 (centres undefined),18.8%
5,CC(C)n1cc(N2CC(C(=O)N3CCCC3)CC2=O)cn1 (centres undefined),-69.99%
6,CNS(=O)(=O)Cc1cccc(CNc2ccc(C#N)cn2)c1,19.12%
7,Cc1cc(-c2cc(C3CCOC3)c(C#N)c(N)n2)ccc1Cl (centres undefined),21.33%
8,CCOCc1cncc2c1CCN(S(=O)(=O)c1ccc(C)cc1)C2,70.13%
9,Cc1nc(C2CCCN2CC(=O)N2CCc3ccccc32)no1 (centres undefined),47.93%
10,N#Cc1ncn(CCC(=O)Nc2ccc(Cl)cc2F)n1,5.52%
11,CNc1ccccc1C(=O)N(C)CCc1ccccc1,-88.87%
12,Cc1ccc(OCC(O)COC2CCOCC2)c(Cl)c1 (centres undefined),-2.35%
13,CCc1nnc2n1CCN(C(=O)Cc1csc(-c3ccco3)n1)C2,-5.2%
14,CC(C)N(C)C(=O)C1CCC(=O)N(CCc2cccc(F)c2)C1 (centres undefined),68.39%
15,CNC(=O)c1cc2c(nc1N(C)C)CCN(c1ncc(C)cn1)CC2,-37.2%
16,O=C(CCOc1ccc(F)cc1)N1CCCC1Cn1cccn1 (centres undefined),70.27%
17,N#CC1(NC(=O)COC(=O)Cn2cccn2)CCCC1,-40.04%
18,O=C(c1cccc(Cl)c1Cl)N1CCN(CC(O)Cn2cccn2)CC1 (centres undefined),65.3%
19,Cn1c2c(ccc1=O)CC(NC(=O)Cc1ccsc1)CC2 (centres undefined),76.24%
20,COc1ccc(CN2C[C@@H]3COC[C@@H](N4CCN(C)CC4)[C@@H]3C2)cc1,-54.53%
21,CCCNC(=O)C1(CC2CC(c3ccccc3OC)=NO2)CCOCC1 (centres undefined),51.57%
22,Fc1cnc(N2CCO[C@H]3[C@H](OCC4CCOCC4)CC[C@@H]32)nc1,-39.98%

row,Compound,INHIBITION
1,CCc1nnc2n1CCN(C(=O)CN(C)C1CC1)C2,-3.06%
2,CO[C@H]1CCN(S(=O)(=O)c2cn(C)cn2)[C@H]1Cc1ccccc1,74.27%
3,Cc1cccc(CNC2CCCc3c2cnn3Cc2ccccc2)c1 (centres undefined),-2.26%
4,O=C(CC1CCCC1)NCCNCc1cccc2c1OCCO2,30.57%
5,Cc1ccc(C(=O)N2CCN(C(=O)C(C)n3ccnc3)CC2)cc1F (centres undefined),38.65%
6,Cn1cc(C(=O)NCc2ccc(OC3CCCCC3)nc2)ccc1=O,2.66%
7,Cc1ccc(Oc2ncccc2C(=O)N(C)CCCN(C)C)c(C)c1,32.85%
8,CCCn1nccc1NC(=O)CN1CCn2c(nnc2C2CC2)C1,9.36%
9,CN(C)c1cc(NCc2cnc3n2CCN(CC2CC2)CC3)ncn1,34.04%
10,CN(C)Cc1cnc2n1CCN(C(=O)NCc1ccccc1)CC2,53.44%
11,COc1c(CNC2CCc3cc(F)ccc32)c(C(C)C)nn1C (centres undefined),-52.77%
12,CC(C)(C)OC(=O)NCC1CCCCN1Cc1cccnc1 (centres undefined),24.05%
13,O=C(c1ccsc1)N1CCO[C@@H]2CN(Cc3cccs3)C[C@@H]2C1,78.93%
14,COc1cccc(CC(=O)N2CCc3ncnc(NC(C)C)c3CC2)c1,2.71%
15,Cc1ccc(-c2nnc(CN3CCOC(Cn4cncn4)C3)o2)cc1 (centres undefined),51.46%
16,COc1cccc(CC2CN(C3CCN(C(C)=O)CC3)CCO2)c1 (centres undefined),17.75%
17,CC(C)CN1C[C@H](COCc2ccccc2)Oc2ncccc2C1=O,37.74%
18,CCN1CCNC(=O)C12CCN(S(=O)(=O)c1ccccc1)CC2,-2%
19,O=C(CSc1ccccn1)N1CCN(CCO)[C@@H]2CS(=O)(=O)C[C@@H]21,67.28%
20,CN1CCC2(CC1)CN(C)C(=O)C[C@@H]2C(F)(F)F,6.22%
21,O=C(NCCn1cccc1)C1CCN(C2CCCCC2)CC1,10.72%
22,COc1c(CNC(C)c2sc(C)nc2C)c(C(C)C)nn1C (centres undefined),59.99%

row,Compound,INHIBITION
1,CCc1nccn1C1CCCN(C(=O)c2ccn(-c3ccccc3)n2)C1 (centres undefined),6.54%
2,c1cc(OCc2ccc3c(c2)OCO3)ccc1CNC1CC1,1.13%
3,CS(=O)(=O)N1CCC2(CC1)COC(COc1ccccn1)C2 (centres undefined),46.32%
4,CC(C)Oc1ncccc1CNC(=O)c1ccco1,26.11%
5,Cc1nnc(NC(=O)NC2CCCc3c2cnn3CCO)s1 (centres undefined),53.57%
6,COCc1cc(CC2(NC3CCCCC3)COC2)no1,-9.98%
7,CCn1cc(C(=O)N2CCCC(c3nccs3)C2)cn1 (centres undefined),2.6%
8,Cc1nn(C)cc1C(=O)N1CCC(CSc2ccccc2)C1 (centres undefined),3.22%
9,O=C(CSCC1CC1)N1CCCC(c2nccn2Cc2ccccn2)C1 (centres undefined),-17.83%
10,CCCN1CCC(c2nc3ccc(C)cn3n2)CC1,20.01%
11,CCc1sc(-c2nnc(CNC(C)Cn3cc(C)cn3)o2)cc1C (centres undefined),-11.19%
12,CCC[C@@H]1CN(Cc2cc(C#N)n(C)c2C)C[C@H]1NS(C)(=O)=O,1.88%
13,CCS(=O)(=O)c1ccc2oc([C@H]3CCN(CC4CCCCC4)C3)nc2c1,44.13%
14,Cc1nn(C)c2c(N3CCN(C(=O)C(C)C)CC3)ncnc12,31.57%
15,COc1c(C2CCCN2CC(=O)N(C)Cc2ccco2)c(C)nn1C (centres undefined),5.39%
16,CC1=C(C#N)C(=O)N(C)C(=O)/C1=C\C1=Cc2ccccc2OC1,53.81%
17,Cc1cc(C(=O)N2CCCC(O)(CN3CCCC3)C2)ccc1Cl (centres undefined),19.36%
18,CN(CC(=O)Nc1ccncc1)C1CCCN(c2cccnn2)C1 (centres undefined),7.13%
19,Cc1c(F)cccc1S(=O)(=O)N(C)CC(C)O (centres undefined),52.38%
20,O=C(NC1CCC1)c1n[nH]c2c1CNCC2,-29.3%
21,COCc1csc(NC(=O)NCc2ccc(C)s2)n1,50.93%
22,CCc1cnc(C)nc1NC(C)C(=O)Nc1cc(F)ccc1C (centres undefined),20.32%

row,Compound,INHIBITION
1,COc1ccc(C[C@H]2CN(C(=O)c3ccncc3)CC[C@@H]2OC)cc1,-9.66%
2,CC(O)c1cn(Cc2cccc(C(F)(F)F)c2)nn1 (centres undefined),19.08%
3,CC(C)N(Cc1cccc(Cl)c1)Cc1nnsc1Cl,16.72%
4,COCC(O)CN(C)c1ccnc2ccc(Cl)cc12 (centres undefined),-33.34%
5,Cc1ccc(NS(=O)(=O)C=c2[nH]c(=O)n3cccc3c2=O)cc1,-68.56%
6,O=S(=O)(c1ccccc1)N1CCC2(CCCN2Cc2cccc(Cl)c2)C1 (centres undefined),35.26%
7,Cc1noc(C)c1-c1cncc(C2CCCN2Cc2ccncc2)n1 (centres undefined),27.8%
8,O=C(CC1CC1)N[C@@H]1CN(Cc2ccoc2)C[C@@H]2CCCO[C@@H]21,35.89%
9,Cc1nc(N2CCN(C(=O)c3ccsc3)CC2)c2cnn(C)c2n1,42.11%
10,CN(C)CC1CN(Cc2nc(-c3cccnc3)no2)CCO1 (centres undefined),52.17%
11,c1cnc(N2CCC(C3CCN(CCCn4cccn4)C3)CC2)nc1 (centres undefined),19.04%
12,O=C1CC(c2cccs2)c2snc(C(=O)O)c2N1 (centres undefined),-4.4%
13,CCC(CC)c1cc(CNC(=O)N2CCCC(N(C)C)C2)on1 (centres undefined),28.23%
14,Cc1ccc2c(n1)N(CCN(C)C)CCN(C(=O)c1cccs1)C2,-29.61%
15,CCN(Cc1ccco1)C(C)c1nc(C(C)(C)C)no1 (centres undefined),33.78%
16,CCCc1ccc(OC23CCCN(CC2)C3)c(OC)c1 (centres undefined),-21.37%
17,COC(=O)c1cccc(C(=O)N2CCN(c3cc(Cl)ccc3C)CC2)n1,18.76%
18,Cc1ccc(CCNc2ncc(C)c(-c3ccnn3C)n2)s1,-33.54%
19,Cc1cc(CNC(=O)N2CCN(Cc3ccccc3)C[C@H]2C)on1,-4.53%
20,CC(=O)N1CCCC1c1nc(N(C)C)ncc1-c1ccccc1 (centres undefined),7.47%
21,Cn1c(=O)oc2ccc(Nc3ncc(C#N)cc3Cl)cc21,-4.24%
